Compound activity deposited in PubChem by National Center for Advancing Translational Sciences (NCATS).
Compounds with a hit are over-represented: about 15% of the library has one in this group of screens.
SARS PLP yeast – SARS-CoV PLP inhibition in yeast; S. cerevisiae expressing SARS-CoV PLpro, growth rescue; Potency, µM (top dose mostly 32.9 µM), without a hit: top-dose activity, positive = growth rescue, hits mostly activators; 330,000 tested, 0.19% active; AID 485353; calls by dose curve; further: potency means the concentration at half of the fitted maximal effect; 0% is about no effect; nearly all actives have a fitted effect of over 55% in size
Sm TGR inh – blocks Schistosoma mansoni thioredoxin glutathione reductase | AID 485364 | purified TGR, DTNB reduction, TNB absorbance 405 nm | Potency, µM (top dose mostly 114 µM), inactives show at the top dose activity change, negative = inhibition, most hits filed as inhibitors | 360,000 tested, 3% active | Q962Y6; further: potency means the concentration at half of the fitted maximal effect; on the % scale 0 is the no-effect control and ±100 the full control effect; nearly all actives have a fitted effect of over 60% in size
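First, TGR (20 nM dispensed) and NADPH were mixed with compound. Second, a 15 min room-temperature incubation followed. Third, further NADPH and then DTNB were added to start the reaction. Finally, TNB absorbance was monitored kinetically.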
HCV inh – inhibitors of hepatitis C virus infection; Potency, µM (highest dose often 41.8 µM), for inactives: top-dose activity change, negative = inhibition, most hits filed as inhibitors; AID 651820; 340,000 tested, 3.4% active; Huh7.5.1 HCVcc-Cre infection, luciferase reporter, 44 h; further: potency means the concentration at half of the fitted maximal effect; on the % scale 0 is the no-effect control and ±100 the full control effect
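Seed cells (1,000/well) for 4 h; treat with compound and infect with HCVcc-Cre, moi about 0.5. Incubate 44 h, then detect luciferase activity.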
Pf growth 48h – inhibits P. falciparum growth in the first generation, 48 h | 310,000 tested, 5.9% active | P. falciparum luciferase growth in erythrocytes, 48 h | Potency, µM (series often up to 28.7 µM), for inactives: top-dose activity change, negative = inhibition, usual class: inhibitors; further: potency means the concentration at half of the fitted maximal effect; on the % scale 0 is the no-effect control and ±100 the full control effect
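A one-generation exposure of luciferase-tagged malaria parasites in RPMI 1640/Albumax erythrocyte culture, 37 C and 5% CO2. Inhibition is inferred from decreased luminescence after adding detection reagent.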
Pf growth 96h – P. falciparum growth inhibition at 96 hour, primary screen for plastid delayed-death inhibitors. 320,000 tested, 6.9% active. Potency, µM (highest dose often 28.7 µM), for inactives: at the top dose activity change, negative = inhibition, hits mostly inhibitors. AID 504834. P. falciparum luciferase reporter growth, 96 h; further: potency means the concentration at half of the fitted maximal effect; on the % scale 0 is the no-effect control and ±100 the full control effect
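Infected RBCs, 2% Hct / 0.05% parasitemia final; luciferase-reporter P. falciparum; cpd 96 h, 37 C, 5% CO2; luciferase detection reagent; luminescence.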
HCMV antiviral – blocks human cytomegalovirus replication; HFF cells, HCMV-luciferase reporter, 72 h; hits give low values; activity change, negative = inhibition, % at 57.5 µM; 410,000 tested, 4.5% active; in the data active means activity change below about -60%; inconclusive means no clear call, values can overlap the other calls; inactive means above about -39%; further: on the % scale 0 is the no-effect control and ±100 the full control effect
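HFF cells seeded 16 h at 37C, treated with compounds, infected with luciferase-reporter HCMV at MOI 1 PFU/cell; luciferase read at 72 h post infection, normalized to buffer-only and Salinomycin controls.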
Active calls of the source: *; [ ] = remark or other dose. Unless noted, the call rests on the fitted dose curve; in most records, active means well fitted curve in the direction sought with a large enough effect; inconclusive means small, poorly fitted or top-dose-only effect, or another doubt; inactive means no such curve, though single readings can be large; an effect the other way counts as inactive or inconclusive.

`COC(=O)NC(NS(=O)(=O)c1ccccc1)(C(=O)OC)C(F)(F)F` (centres undefined) gave SARS PLP yeast 1%, Sm TGR inh 9%, HCV inh 13%, Pf growth 48h 0%, Pf growth 96h -22% and HCMV antiviral 48.
For COc1ccc(OC)c(C(=O)NC(CC(N)=O)c2ccc(N3CCC(Cc4ccccc4)CC3)c([N+](=O)[O-])c2)c1 (centres undefined) the results were SARS PLP yeast 3%, Sm TGR inh -24%, HCV inh -7%, Pf growth 48h 3%, Pf growth 96h 13% and HCMV antiviral 32.
CCOC(=O)c1c(CSCc2ccccc2)oc2ccc(O)c(CN(C)C)c12 was read as SARS PLP yeast 0%, Sm TGR inh -16%, HCV inh inconclusive, Pf growth 48h 5.9µM*, Pf growth 96h 5.9µM* and HCMV antiviral 0.
Screening Nc1cccc2cccc([N+](=O)[O-])c12 returned HCV inh 19% and HCMV antiviral 17.
Screening COc1ccc(S(=O)(=O)N2CCCCCC2)cc1NC(=O)CC1OC(=O)c2ccccc21 (centres undefined) returned SARS PLP yeast 1%, Sm TGR inh 40µM*, HCV inh -8%, Pf growth 48h inconclusive, Pf growth 96h -19% and HCMV antiviral -28.
COc1ccc(C2NCCc3c2[nH]c2ccccc32)cc1COc1ccc(F)cc1 (centres undefined) was read as SARS PLP yeast -4%, Sm TGR inh -4%, HCV inh 10µM*, Pf growth 48h inconclusive, Pf growth 96h inconclusive and HCMV antiviral -98*.
For O=C(COc1ccccc1F)NNC(=O)Cn1c(=O)cnc2ccccc21 the results were SARS PLP yeast 4%, Sm TGR inh 1%, HCV inh inconclusive, Pf growth 48h -2%, Pf growth 96h -30% and HCMV antiviral 0.
`Cc1ccc(NC(=O)CSc2n[nH]c(C)c2[N+](=O)[O-])cc1C` gave SARS PLP yeast -25%, Sm TGR inh -6%, HCV inh 7%, Pf growth 48h 12%, Pf growth 96h -16% and HCMV antiviral -69*.
`CCC1Cc2[nH]c(=S)[nH]c(=O)c2C(c2ccc(F)cc2)O1` (centres undefined) gave HCMV antiviral 1.
Screening CCN(CC1CCCO1)C(=O)C1CCN(C2CCN(Cc3ccccc3C)CC2)CC1 (centres undefined) returned SARS PLP yeast 4%, Sm TGR inh -20%, HCV inh inconclusive, Pf growth 48h inconclusive, Pf growth 96h inconclusive and HCMV antiviral -21.
Screening COC(=O)c1cccc(C23CC4(C2)[C@H](CN(Cc2ccc(-c5ccccc5)cc2)[C@@H]4c2ccccc2)C3c2ccccc2)c1 (some centres undefined) returned SARS PLP yeast 2%, Sm TGR inh inconclusive, HCV inh -8%, Pf growth 48h 12µM*, Pf growth 96h 1.7µM* and HCMV antiviral 15.
For COC(=O)Cc1c[nH]c2cccc(OCC(O)CN(Cc3ccc([N+](=O)[O-])cc3)C(C)(C)C)c12 (centres undefined) the results were SARS PLP yeast -4%, Sm TGR inh 0%, HCV inh -20%, Pf growth 48h 9.3µM*, Pf growth 96h 3.3µM* and HCMV antiviral 7.
Screening O=C(CN1C(=O)C2(SCC(=O)N2c2ccccc2)c2ccccc21)Nc1ccccc1C(F)(F)F (centres undefined) returned Sm TGR inh 0% and HCMV antiviral 9.
Screening O=C(CCC1N=C2c3ccccc3N=C(SCC(=O)Nc3ccc(F)cc3)N2C1=O)NCc1cccs1 (centres undefined) returned Sm TGR inh 3% and HCMV antiviral -80*.
C=CCNC(=S)NNC(=O)COc1ccc(Br)cc1 was read as SARS PLP yeast inconclusive, Sm TGR inh 2%, HCV inh -2%, Pf growth 48h 2%, Pf growth 96h 5.9µM* and HCMV antiviral -61*.
`CCCCn1c(O)c(/C=N/N2CCCCC2c2cccnc2)c(=O)[nH]c1=S` (centres undefined) gave SARS PLP yeast 21%, Sm TGR inh -1%, HCV inh -4%, Pf growth 48h 20%, Pf growth 96h inconclusive and HCMV antiviral -7.
`Cc1ccc(-c2nc3c(c(=O)[nH]c(=O)n3Cc3ccccc3)n2Cc2ccccc2)o1` gave SARS PLP yeast 0%, Sm TGR inh 18µM*, HCV inh inconclusive, Pf growth 48h 5.9µM*, Pf growth 96h inconclusive and HCMV antiviral inconclusive.
`Cc1ccc(S(=O)(=O)N2CCCc3cc(NS(=O)(=O)c4ccc(F)c(C)c4)ccc32)cc1` gave Sm TGR inh 5% and HCMV antiviral -60*.
NC1CCN(c2c(F)cc3c(=O)c(C(=O)O)cn(C4CC4)c3c2Cl)C1 (centres undefined) was read as SARS PLP yeast -2%, Sm TGR inh 4%, HCV inh -8%, Pf growth 48h 5.9µM*, Pf growth 96h 0.74µM* and HCMV antiviral 0.
Screening COc1ccc(-c2cc(C(F)(F)F)n3nc(-c4ccc(Cl)cc4)cc3n2)cc1OC returned Sm TGR inh 2% and HCMV antiviral 1.
`CC(C)(C)n1ncc2c(=O)n(CC(=O)c3ccccc3)cnc21` gave SARS PLP yeast -28%, Sm TGR inh inconclusive, HCV inh -16%, Pf growth 48h 275%, Pf growth 96h 2.1µM* and HCMV antiviral 24.
Screening O=C(/C=C/c1cn(-c2ccccc2)nc1-c1ccc2c(c1)OCCO2)NCCO returned SARS PLP yeast 1%, Sm TGR inh 2%, HCV inh 12%, Pf growth 48h inconclusive, Pf growth 96h inconclusive and HCMV antiviral -1.
`CC(NC(=O)CN1C(=O)NC2(CCCCC2)C1=O)c1ccc(S(N)(=O)=O)cc1` (centres undefined) gave HCV inh -5% and HCMV antiviral 14.
For COc1ccc(C2C=C(c3ccc(F)cc3)Nc3nc(-c4ccc(Cl)cc4)nn32)cc1 (centres undefined) the results were Sm TGR inh 1% and HCMV antiviral -101*.
`COc1cc(-c2nc3cccc(C)n3c2Nc2ccc3c(c2)OCCO3)ccc1O` gave Sm TGR inh -27% and HCMV antiviral 52.
`CS(=O)(=O)N1CCc2cc(C(=O)Nc3ccc(COCC(F)(F)F)cc3)ccc21` gave SARS PLP yeast 3%, Sm TGR inh 0%, HCV inh 11µM*, Pf growth 48h inconclusive, Pf growth 96h inconclusive and HCMV antiviral inconclusive.
For CC(=O)c1c(O)ccc2c(-c3ccccc3)cc(=O)oc12 the results were SARS PLP yeast 12%, Sm TGR inh 1%, HCV inh 15%, Pf growth 48h 12%, Pf growth 96h 15% and HCMV antiviral -39.
`O=C(O)/C=C/c1cccc(NS(=O)(=O)c2ccccc2)c1` gave SARS PLP yeast 10%, Sm TGR inh -4%, HCV inh 36%, Pf growth 48h -5%, Pf growth 96h inactive and HCMV antiviral -7.
